Measurements: PubChem BioAssay (EPA / NIEHS)
Results filed as inconclusive are left out. Calls of active or inactive are those of the source. Rule for the calls: active = hit-call score of the fitted dose curve at least 0.9, where 1 is the maximum; inconclusive = response in the unintended direction; inactive = score below 0.9.

assay: ACEA_AR_agonist_AUC_viability: ACEA Biosciences xCELLigence Real-Time Cell Analysis on Androgen Receptor Agonism for Viability (AID 2283775);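 for AC50: viability read 80 hours after compound addition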
Method: ACEA_AR_agonist is a cell-based, single-readout assay that uses 22Rv1, a human prostate cancer cell line, with measurements taken at 80 hours after chemical dosing in a 384-well plate, although TO5 and TO6 (mc0.srcf) used a 96-well plate. Differences in plate size can be ignored given data normalization.ACEA_AR_80hr is one of two assay component(s) measured or calculated from the ACEA_AR assay. It is designed to make measurements of real-time cell-growth kinetics, a form of growth reporter, as detected with electrical impedance signals by Real-Time Cell Electrode Sensor (RT-CES) technology.Data from the assay component ACEA_AR_AUC_viability was analyzed in the positive analysis fitting direction relative to DMSO as the negative control and baseline of activity. Using a type of growth reporter, loss-of-signal activity can be used to understand changes in the viability. Furthermore, this assay endpoint can be referred to as a secondary readout, because this assay has produced multiple assay endpoints where this one serves a viability function. To generalize the intended target to other relatable targets, this assay endpoint is annotated to the cell cycle intended target family, where the subfamily is cytotoxicity.
The xCELLigence system Multi-E-Plate stations were used to measure the time-dependent response to chemicals. Each compound was tested in an eight-point, 1:4 serial dilution series starting at a maximum final concentration of 100 uM. A maximum starting concentration of 0.5% DMSO was present in the 100 uM chemical samples and was diluted along with the test article dilution series. The screen was performed in biological duplicate using two separate, 96-well, E-Plates 96 for each dilution series (n = 2). Positive controls (MG132 and testosterone) and a negative control (assay media) were tested in quadruplicate on each testing plate. Then, 0.5% and 0.125% DMSO were tested in duplicates in each plate to serve as solvent controls for the 2 highest concentrations of testing compounds: 100 uM and 25 uM. Reference compounds were tested with 8 concentrations with 1:5 serial dilutions. All screening was carried out by ACEA Biosciences, Inc. (San Diego, CA). 22Rv1 cells purchased from ATCC were maintained in media supplemented with 10% fetal bovine serum (FBS). Before screening, 22Rv1 cells were preconditioned in assay medium. Cells were then detached and seeded in E-Plates 96 in assay medium. After overnight monitoring of growth once every hour, compounds were added to […] cells and remained in the medium until the end of the experiment. Cellular responses were then recorded once every 5 min for the first 5 h, and once every hour for an additional 100 h.

Structure (SMILES) | outcome | AC50
COCC(=O)N(c1c(C)cccc1C)C(C)C(=O)OC (stereo not given) | inactive | 
N#Cc1c(Cl)cccc1Cl | inactive | 
Cn1c(-c2ccccc2)cc(-c2ccccc2)[n+]1C |  | 28.7 µM (active)
CCOP(=O)(OCC)Oc1nc(Cl)c(Cl)cc1Cl |  | 72.4 µM (active)
CCSC(=O)N1CCCCCC1 | inactive | 
COc1ccc(-c2ccccc2)cc1NNC(=O)OC(C)C | inactive | 
Cc1cnc(C2=NC(C)(C(C)C)C(=O)N2)c(C(=O)O)c1 (stereo not given) | inactive | 
COC(=O)NC(=S)Nc1ccccc1NC(=S)NC(=O)OC |  | 18.3 µM (active)
CC1(C)C(C=C(Cl)Cl)C1C(=O)OC(C#N)c1cccc(Oc2ccccc2)c1 (stereo not given) |  | 73.1 µM (active)
CC(C)C1(C)N=C(c2ncccc2C(=O)O)NC1=O (stereo not given) | inactive | 
Clc1cccc(C(Cl)(Cl)Cl)n1 | inactive | 
CCCN(CC)CC1COC2(CCC(C(C)(C)C)CC2)O1 (stereo not given) |  | 77.3 µM (active)
CC1(C)CON(Cc2ccccc2Cl)C1=O | inactive | 
OC(c1ccc(Cl)cc1)(c1ccc(Cl)cc1)C(Cl)(Cl)Cl |  | 14.5 µM (active)
C=C(C)CN(CC)c1c([N+](=O)[O-])cc(C(F)(F)F)cc1[N+](=O)[O-] |  | 73 µM (active)
CCN(CC)c1nc(C)cc(OP(=S)(OC)OC)n1 |  | 87.1 µM (active)
Nc1c(Cl)c(F)nc(OCC(=O)O)c1Cl | inactive | 
CN/C(=N\[N+](=O)[O-])NCc1cnc(Cl)s1 | inactive | 
CCCCC(C#N)(Cn1cncn1)c1ccc(Cl)cc1 (stereo not given) |  | 83.1 µM (active)
CC(C)Oc1cccc(NC(=O)c2ccccc2C(F)(F)F)c1 | inactive | 

Structure (SMILES) | outcome | AC50
Cc1nc(N(C)C)nc(OC(=O)N(C)C)c1C | inactive | 
Clc1nc(Cl)nc(Nc2ccccc2Cl)n1 | inactive | 
CCOc1nc(F)cc2nc(S(=O)(=O)Nc3c(Cl)cccc3Cl)nn12 | inactive | 
Cc1c(COC(=O)[C@@H]2[C@H](/C=C(\Cl)C(F)(F)F)C2(C)C)cccc1-c1ccccc1 |  | 69.3 µM (active)
CCNP(=S)(OC)O/C(C)=C/C(=O)OC(C)C (stereo not given) | inactive | 
Nc1cnn(-c2ccccc2)c(=O)c1Cl | inactive | 
COP(=S)(OC)Oc1ccc([N+](=O)[O-])c(C)c1 |  | 87.3 µM (active)
COP(=S)(OC)SCn1nnc2ccccc2c1=O |  | 79.9 µM (active)
O=C1C2CC=CCC2C(=O)N1SC(Cl)(Cl)Cl (stereo not given) |  | 24.5 µM (active)
CCC(C)n1c(=O)[nH]c(C)c(Br)c1=O (stereo not given) | inactive | 
CCCCOCN(C(=O)CCl)c1c(CC)cccc1CC |  | 85.2 µM (active)
COc1cc(Cl)c(OC)cc1Cl | inactive | 
CCCC(=NOCC)C1=C(O)CC(CC(C)SCC)CC1=O (stereo not given) |  | 79.5 µM (active)
CN=C=S | inactive | 
CC1(C)CCC(=Cc2ccc(Cl)cc2)C1(O)Cn1cncn1 (stereo not given) | inactive | 
COc1cc(OC)nc(NC(=O)NS(=O)(=O)c2ncccc2OCC(F)(F)F)n1 | inactive | 
CCOP(=S)(OCC)Oc1nc(Cl)n(C(C)C)n1 | inactive | 
O=P(O)(O)CCCl | inactive | 
Nc1c(Cl)c(Cl)nc(C(=O)O)c1Cl | inactive | 
Cc1cc(C)nc(Nc2ccccc2)n1 | inactive | 
